Measured values from PubChem BioAssay AID1053125 (Broad Institute, 2014).
Measured potencies and affinities stand elsewhere. Values without a mark were called inactive.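 How the source made its calls: active means viability loss whose fitted half-maximal concentration is at most twice the top valid tested dose; inconclusive means flat curve with 30 to 70% loss, or poor fit; inactive means the rest.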

Test: HepG2 cell cytotoxicity, dose response, cytotoxicity control, ATP luminescence, cherry-pick, set 6 (AID 1053125)
Conditions: HepG2 viability, ATP luminescence (CellTiter-Glo), 72 h; series mostly up to 26 µM; activity change, negative = cytotoxicity: at the top concentration

Row | Structure (SMILES) | activity change, negative = cytotoxicity [%]
1 | C=CCN1C(=S)CC(c2ccccc2)=Nc2ccccc21 | -3.92
2 | CC(=O)NNc1cc(N2CCOCC2)nc(N2CCOCC2)n1 | 6.7
3 | Cc1ccc(S(=O)(=O)Nc2ccc(Nc3ccccc3)cc2)cc1 | -9.07
4 | O=C(O)c1[nH]c2ccccc2c1C(c1cc(Br)ccc1O)c1c(C(=O)O)[nH]c2ccccc12 | -3.21
5 | CSc1ccc(Cn2c(C)c(C(=O)NCCC#N)sc2=O)cc1 | -4.93
6 | CCOC(=O)c1cc2c(=O)n3ccccc3nc2n(CCCOC)c1=NC(=O)c1ccncc1 | -12.2
7 | CCn1c(=N)c(S(=O)(=O)c2ccccc2)cc2c(=O)n3ccccc3nc21 | -12.9
8 | C=CCn1c(=N)c(C#N)cc2c(=O)n3ccccc3nc21 | -4.55
9 | O=c1oc2c(CN3CCN(CCO)CC3)c(O)ccc2cc1-c1ccccn1 | -7.38
10 | CCN(CC)c1ccc2c(C)c(Cl)c(=O)oc2c1 | -0.392
11 | CCOC(=O)c1c(C)n(C)c2ccc(OCC(O)CN3CCC(C)CC3)cc12 (stereo not given) | -5.75
12 | O=C(NNc1cc(N2CCCC2)nc(N2CCCC2)n1)c1ccc([N+](=O)[O-])cc1 | -4.33
13 | COc1ccc(CCN=C(N)NS(=O)(=O)c2ccc(F)cc2)cc1 | -13.1
14 | COc1ccc(CCNC(=O)CSc2cn(Cc3cccc(C)c3)c3ccccc23)cc1OC | 30.9
15 | Cc1ccc2[nH]c3ccccc3c(=O)c2c1 | -13.1
16 | CCc1nc2ccc(C(=O)NCCc3c[nH]c4ccccc34)cn2c1N(C=O)CCC(C)C | -13.9
17 | Cc1cccn2c(=O)c(/C=C(\C#N)C(N)=O)c(Oc3ccccc3)nc12 | -7.13
18 | N=c1oc2cc(O)ccc2cc1C(=O)Nc1ccc(Br)cc1 | -15.2

Row | Structure (SMILES) | activity change, negative = cytotoxicity [%]
19 | Cc1ccc2c(c1)N(C(=O)CCC(=O)NCCCN1CCOCC1)CC(C)O2 (stereo not given) | -15.4
20 | CN1c2ccc(Cl)cc2C(=O)NC1C1CC=CCC1 (stereo not given) | -1.75
21 | Cc1cc(-c2ccccc2)c2ccc(NC(=O)C(C)(C)C)nc2n1 | -0.045
22 | CCN(CC)c1ccc2cc(S(=O)(=O)c3ccc(Cl)cc3)c(=O)oc2c1 | -11.5
23 | CCOc1ccc(NC(=O)CN(C)C(=O)CCCNC(=O)c2ccc(Cl)cc2)cc1OCC | -7.49
24 | CCOc1ccc2nc(NCCNC(=O)CC)c(C#N)cc2c1 | 5.54
25 | NC(=O)c1cc([N+](=O)[O-])ccc1NCc1cccnc1 | 17.7
26 | CCOC(=O)c1c2ccc(OCC(=O)NN)cc2n2ccccc12 | -9.3
27 | Cc1ccc2nc3c(cc(S(=O)(=O)c4ccccc4)c(=N)n3Cc3ccco3)c(=O)n2c1 | -15.1
28 | CC(C)C(=O)Nc1sc2c(c1C(N)=O)CCN(Cc1ccccc1)C2 | -11
29 | Cn1cc(C(c2ccccc2OCC(=O)O)c2cn(C)c3ccccc23)c2ccccc21 | 15.3
30 | O=C(c1cccc(Cl)c1)N1CCC(=O)N(C(COCc2ccccc2)Cc2ccccc2)CC1 (stereo not given) | -2.11
31 | Cc1ccc2nc3c(cc(C(N)=S)c(=N)n3CCCOC(C)C)c(=O)n2c1 | -1.02
32 | O=C1CCc2cc(S(=O)(=O)NC(Cc3ccccc3)C(=O)NCCC3=CCCCC3)ccc2N1 (stereo not given) | 5.87
33 | Cc1cc2cc(CNC(=O)c3ccco3)ccc2n1C | -16
34 | C=CCc1c(O)c(CC)cc2c(C)cc(=O)oc12 | -9.42
35 | Cc1ccc(S(=O)(=O)c2cc3c(=O)n4ccccc4nc3n(C)c2=N)cc1 | -2.57
